For 28 compounds, TR-FRET ratio results are on record in PubChem BioAssay AID1049 (The Scripps Research Institute Molecular Screening Center, 2008).

The campaign covered roughly 200,000 compounds. About 780 (0.39%) were called active. Cut-off read from the data, not from the text of the source: active = TR-FRET ratio above about 2000; inactive = the rest. What follows is part of a selection rich in actives, with near analogues and random picks from the rest.

This assay is described as follows: detection-format interference in TR-FRET ratio – biochemical, artefact control for PPARgamma SRC-2 agonist project, primary screen (AID 1049). The following applies: TR-FRET artefact counter-screen; at 8 µM; active compounds read high. For orientation: Time-resolved FRET reads energy transfer from a long-lived donor to a nearby acceptor.
Turning to `COc1ccc(NC(=O)c2sc(N3CCOCC3)nc2-c2ccccc2)c(OC)c1`, the TR-FRET ratio was 1580 (inactive).

For `c1ccc(COc2nsnc2N2CCOCC2)cc1`, the TR-FRET ratio is 1720 (inactive).

As to `N#Cc1c2c(c(-c3ccccc3)[nH]c1=O)CCCC2`, the TR-FRET ratio was 1620 (inactive).

Regarding `O=C(O)Cc1sc(-c2ccc(C(=O)O)cc2)nc1-c1ccccc1`, the TR-FRET ratio was 1800 (inactive).

For the compound `CCOC(=O)C1(Cc2cccc(OC)c2)CCN(C(C)CC(C)(C)O)CC1` (stereo not drawn), the TR-FRET ratio was 1480 (inactive).

Consider `N#CC1(NC(=O)COc2ccc3oc4ccccc4c3c2)CCCCC1`, for which the TR-FRET ratio is 1590 (inactive).

Take `Cn1c(-c2sccc2OCc2cccc(C(F)(F)F)c2)n[nH]c1=S`: the TR-FRET ratio is 1690 (inactive).

For `Cc1ccc(S(=O)(=O)N2CCOCC2)cc1NC(=O)CSc1nnc(N)s1`, the TR-FRET ratio was 1520 (inactive).

As to `Cc1cccc(OCc2ccc(C(=O)Nc3ccc(F)cc3)cc2)c1`, the TR-FRET ratio is 1560 (inactive).

Regarding `Cc1nc2ccccc2n1CC(=O)N/N=C/c1cccnc1`, the TR-FRET ratio was 1640 (inactive).

As to `COCCNC(=S)N/N=C/c1c(C)[nH]c2ccccc12`, the TR-FRET ratio was 1410 (inactive).

`CN(Cc1cccc2ncccc12)C(=O)CC1C(=O)NCCN1Cc1ccc(F)cc1` (stereo not drawn): the TR-FRET ratio is 1420 (inactive).

Regarding `COc1cc(C2C(C(=O)c3ccc(C)o3)=C(O)C(=O)N2Cc2cccnc2)ccc1O` (stereo not drawn), the TR-FRET ratio was 1570 (inactive).

`CN(C)S(=O)(=O)c1cccc(NC(=O)COC(=O)/C=C/c2cccs2)c1`: the TR-FRET ratio was 1590 (inactive).

Turning to `Brc1ccc(C2CC(c3ccccc3)=Nc3ccccc3N2)cc1` (stereo not drawn), the TR-FRET ratio is 1550 (inactive).

For `CN(C)c1ccc(N/C=C/C(=O)C(F)(F)F)cc1`, the TR-FRET ratio was 2200 (active).

For `Cc1ccc(C(=O)O)cc1N1C(=O)CCCC1=O`, the TR-FRET ratio was 1430 (inactive).

On to `CCC(c1nnnn1C1CCCC1)N(Cc1cccs1)Cc1cc2cccc(C)c2[nH]c1=O` (stereo not drawn), for which the TR-FRET ratio was 1590 (inactive).

Turning to `Cn1c(-c2sc3cc(C(F)(F)F)cnc3c2-c2ccccc2)n[nH]c1=S`, the TR-FRET ratio was 2810 (active).

Take `Cc1ccc(C)c(-n2cc(CN3CCN(C(=O)c4ncn[nH]4)CC3)c(-c3ccccc3)n2)c1`: the TR-FRET ratio was 1390 (inactive).

On to `N#Cc1c(-c2ccc(Cl)cc2)c2c([nH]c1=S)CCCC2`, for which the TR-FRET ratio was 2030 (active).

In the case of `CC(C)(C)N(CC#CCC(O)(c1ccccc1)C1CCCC1)CCO` (stereo not drawn), the TR-FRET ratio was 1230 (inactive).

With `COc1ccc(C2=NN(c3nc4ccccc4s3)C(=O)C2)cc1`, the TR-FRET ratio was 1550 (inactive).

On to `CCCOc1ccc(C2C(C(=O)c3ccc(C)o3)=C(O)C(=O)N2CCCn2ccnc2)cc1` (stereo not drawn), for which the TR-FRET ratio was 2170 (active).

As for `C/C(N)=C(/C#N)C(=O)COC(=O)c1cc(-c2ccccc2)nc2ccc(Br)cc12`, the TR-FRET ratio was 1540 (inactive).

On to `C=CCNC(=O)CSc1nc2sc(C)c(C)c2c(=O)[nH]1`, for which the TR-FRET ratio is 1430 (inactive).

Take `CCN(C(=O)COC(=O)c1c(NC(C)=O)sc(C)c1C)C1CCS(=O)(=O)C1` (stereo not drawn): the TR-FRET ratio was 1610 (inactive).

In the case of `CC(=O)c1ccc(S(=O)(=O)N2CCN(c3nc4c(C)c(C)ccc4cc3C#N)CC2)cc1`, the TR-FRET ratio is 2950 (active).
